The structures appear in SMILES notation. Results filed as inconclusive are left out. A number with no mark means an inactive call. Calls of active or inactive are those of the source. Unless noted, the call rests on the fitted dose curve; in most records, active means well fitted curve in the direction sought with a large enough effect in the repeat runs; inconclusive means weak or mixed curves; inactive means no such curve, though single readings can be large; an effect the other way counts as inactive or inconclusive. Positions of bridges follow the written chain, without caps; N, C: chain ends. Non-standard residues stand in square brackets, D forms with d. Residues, ends and D or L forms follow the SMILES beside them. hArg = N=C(N)NCCCC[C@H](N)C(=O)O; Mpa = O=C(O)CCS

The nature of assay [1]: qHTS assay to identify small molecule antagonists of the thyroid receptor (TR) signaling pathway - cell viability counter screen (AID 743064). Further: nearly all actives have a fitted effect of over 50% in size. Further: potency means the concentration at half of the fitted maximal effect. Put shortly:
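GH3.TRE-Luc cells, 4 h pre-plating; cpd + T3 1 nM final; 37 °C 23.5 h; CellTiter-Fluor 30 min; fluorescence read.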
In general terms: In qHTS, concentration-response curves come from the screen itself.

Assay [2] in a line: qHTS assay to identify small molecule antagonists of the thyroid receptor (TR) signaling pathway (AID 743065). Further: nearly all actives have a fitted effect of over 55% in size. Further: potency means the concentration at half of the fitted maximal effect. Put shortly:
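GH3.TRE-Luc rat pituitary cells carrying two TR response elements driving luciferase were plated for 4 h, given compound plus 1 nM T3 (final), and incubated 23.5 h at 37 C. ONE-Glo luminescence measured reporter inhibition; CellTiter-Fluor fluorescence tracked cytotoxicity.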

Assay [3] deals with thyroid hormone receptor (rat, GH3 cells). Kind of assay: qHTS assay to identify small molecule agonists of the thyroid receptor (TR) signaling pathway (AID 743066; calls by dose curve).
Assay [4] is described as follows: qHTS assay to identify small molecule antagonists of the estrogen receptor alpha (ER-alpha) signaling pathway - cell viability counter screen (AID 743074; calls by dose curve;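 further: HEK293 cells carrying ER-alpha-UAS-bla reporter stimulated with 17beta-estradiol; nearly all actives have a fitted effect of over 45% in size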).
Assay [5] in a line: qHTS assay to identify small molecule antagonists of the estrogen receptor alpha (ER-alpha) signaling pathway using the BG1 cell line - cell viability counter screen (AID 743081).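 Further: compound given together with 17beta-estradiol as the ER stimulus; series mostly up to about 70 µM; nearly all actives have a fitted effect of over 45% in size.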
Another assay deals with Aromatase (Homo sapiens) (UniProt P11511). Nature of the assay: qHTS assay to identify aromatase inhibitors (AID 743083). Further: series mostly up to about 70 µM; nearly all actives have a fitted effect of over 55% in size.
Assay [6] in a line: qHTS assay to identify aromatase inhibitors - cell viability counter screen (AID 743084).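 Further: cells stimulated with testosterone during compound exposure; nearly all actives have a fitted effect of over 55% in size.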
For assay [7], the target named is Aryl hydrocarbon receptor (Homo sapiens) (UniProt P35869). Kind of assay: qHTS assay to identify small molecule that activate the aryl hydrocarbon receptor (AhR) signaling pathway (AID 743085).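 Further: HG2L7.5c1 human HepG2 liver cells with stably integrated DRE-driven firefly reporter; series mostly up to about 70 µM; nearly all actives have a fitted effect of over 15% in size.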 The method in brief:
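Luminescence read-out: ONE-Glo reagent, 30 min at room temperature, in HG2L7.5c1 HepG2 reporter cells treated 24 h at 37C. Viability was measured beforehand by CellTiter-Fluor fluorescence after 30 min at 37C.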

Assay [8] is described as follows: qHTS assay to identify small molecule that activate the aryl hydrocarbon receptor (AhR) signaling pathway - cell viability counter screen (AID 743086).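 Further: HepG2 liver cells carrying the AhR DRE luciferase reporter; series mostly up to about 70 µM; nearly all actives have a fitted effect of over 45% in size.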 Put shortly:
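HepG2-AhR-luc (HG2L7.5c1) cells, 4000/well, were preincubated 5 h at 37C, exposed to compound in qHTS format for 24 hr at 37C, then given CellTiter-Fluor for 30 min; viability was read as fluorescence in the reporter wells.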

For assay [9], the target named is Peroxisome proliferator-activated receptor gamma (Homo sapiens) (UniProt P37231). Kind of assay: qHTS assay to identify small molecule agonists of the peroxisome proliferator-activated receptor gamma (PPARg) signaling pathway (AID 743094; active means well fitted activation curve with a large enough effect in the signal ratio in the repeat runs, not every such curve was filed as active; the % refers to the signal ratio). The method in brief: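 Following 5 h plating at 37C, PPARg-bla HEK293H cells receive compound or DMSO for 17 h; fluorescence intensity is recorded after LiveBLAzer B/G loading for 1 h at room temperature.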

Assay [10] in a line: qHTS assay to identify small molecule antagonists of the peroxisome proliferator-activated receptor gamma (PPARg) signaling pathway - cell viability counter screen (AID 743194). Further: nearly all actives have a fitted effect of over 55% in size. The method in brief:
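PPARg-UAS-bla HEK293H cells were plated, rested 5 h at 37 C, then treated with compounds plus rosiglitazone (50 nM final) for 17 h at 37 C; viability was then read by CellTiter-Glo luminescence after 30 min at room temperature.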

Assay [11] can be described thus: qHTS assay for small molecule agonists of the antioxidant response element (ARE) signaling pathway (AID 743202; active means well fitted activation curve with a large enough effect in the signal ratio in the repeat runs, not every such curve was filed as active; the % refers to the signal ratio). Put shortly: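 Compounds delivered in DMSO to ARE-bla HepG2 cells (2,000 cells/well, pre-incubated 5 h) and left 16 h at 37 C. LiveBLAzer B/G FRET substrate then added for 2 h at RT before fluorescence reading.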
Assay [12] can be described thus: qHTS assay for small molecule agonists of the antioxidant response element (ARE) signaling pathway - cell viability counter screen (AID 743203; calls by dose curve; further: nearly all actives have a fitted effect of over 55% in size). Put shortly:
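Compounds in DMSO were pinned onto ARE-bla HepG2 cells plated 5 hrs earlier at 2,000 cells/well. Sixteen hours later at 37C/5% CO2, CellTiter-Glo was added and luminescence measured after 30 min at room temperature.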

Assay [13] can be described thus: qHTS assay for small molecule activators of the heat shock response signaling pathway - cell viability counter screen (AID 743209). Further: nearly all actives have a fitted effect of over 50% in size. Put shortly: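 Counter screen for cytotoxicity in HeLa HSE-bla reporter cells. Treatment was 5 h at 37 C; viability was detected by luminescent ATP assay (CellTiter-Glo) in the same wells as the beta-lactamase read.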
The nature of assay [14]: qHTS assay for small molecule activators of the heat shock response signaling pathway (AID 743210; active means well fitted activation curve with a large enough effect in the signal ratio in the repeat runs, with a control signal flat, not every such curve was filed as active; the % refers to the signal ratio;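 further: HeLa cells with beta-lactamase reporter driven by heat shock elements; series mostly up to about 63 µM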). Put shortly:
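Reporter gene assay: HeLa cells stably bearing an HSE-bla construct, compound treatment 5 h at 37 C, LiveBLAzer substrate 2.5 h at RT, fluorescence intensity.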

The target of assay [15] is Estrogen receptor (Homo sapiens) (UniProt P03372). Kind of assay: qHTS assay to identify small molecule agonists of the estrogen receptor alpha (ER-alpha) signaling pathway using the BG1 cell line (AID 743079). Further: nearly all actives have a fitted effect of over 20% in size.
For assay [16], the target named is Peroxisome proliferator-activated receptor gamma (Homo sapiens) (UniProt P37231). Nature of the assay: qHTS assay to identify small molecule antagonists of the peroxisome proliferator-activated receptor gamma (PPARg) signaling pathway (AID 743191; calls by dose curve; further: series mostly up to about 63 µM; nearly all actives have a fitted effect of over 30% in size). Put shortly: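 GeneBLAzer PPARg UAS-bla HEK293H cells carrying a UAS-driven beta-lactamase reporter were plated at 3000 cells/well, preincubated 5 h at 37C, then given compound for 17 h at 37C; LiveBLAzer B/G FRET substrate was read after 1 h at room temperature.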

The target in assay [17] is Estrogen receptor (Homo sapiens) (UniProt P03372). Nature of the assay: qHTS assay to identify small molecule antagonists of the estrogen receptor alpha (ER-alpha) signaling pathway (AID 743069; active means well fitted curve in the direction sought with a large enough effect in the signal ratio in the repeat runs, not every such curve was filed as active; the % refers to the signal ratio). Put shortly: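 Estradiol-stimulated ER-alpha-UAS-bla HEK293 cells, 18 hr compound exposure at 37C. LiveBLAzer B/G substrate, 2 hr RT, fluorescence read.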
Assay [18] can be described thus: qHTS assay to identify small molecule antagonists of the estrogen receptor alpha (ER-alpha) signaling pathway using the BG1 cell line (AID 743080; calls by dose curve;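 further: BG1 cells stimulated with 17beta-estradiol alongside compound; series mostly up to about 70 µM; nearly all actives have a fitted effect of over 25% in size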). The method in brief:
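After 5 days in phenol-red-free 10% charcoal-stripped FBS medium, BG1-Luc-4E2 cells were seeded, left 24 h at 37 C, co-treated with compounds and 17beta-estradiol for 21.5 h, then assayed for viability and luciferase.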

Assay [19] has as its target Estrogen receptor (Homo sapiens) (UniProt P03372). Kind of assay: qHTS assay to identify small molecule agonists of the estrogen receptor alpha (ER-alpha) signaling pathway (AID 743075; calls by dose curve;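 further: HEK293 GripTite cells with ER-alpha and UAS-driven beta-lactamase reporter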).

Chain of Peroxisome proliferator-activated receptor gamma (Homo sapiens) (P37231 whole entry, looked up): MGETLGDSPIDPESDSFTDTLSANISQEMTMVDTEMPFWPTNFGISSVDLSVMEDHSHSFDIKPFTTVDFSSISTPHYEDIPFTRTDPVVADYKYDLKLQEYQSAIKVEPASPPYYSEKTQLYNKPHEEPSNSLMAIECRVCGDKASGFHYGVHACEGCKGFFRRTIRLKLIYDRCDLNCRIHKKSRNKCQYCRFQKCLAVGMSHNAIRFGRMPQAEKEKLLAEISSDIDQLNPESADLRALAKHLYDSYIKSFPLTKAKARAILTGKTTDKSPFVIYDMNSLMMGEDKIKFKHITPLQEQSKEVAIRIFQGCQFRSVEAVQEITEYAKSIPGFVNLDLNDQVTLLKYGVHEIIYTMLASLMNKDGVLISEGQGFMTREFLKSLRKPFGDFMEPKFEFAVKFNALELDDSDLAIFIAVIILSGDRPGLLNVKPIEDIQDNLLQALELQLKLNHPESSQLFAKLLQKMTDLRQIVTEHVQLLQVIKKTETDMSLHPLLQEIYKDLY
Chain of Estrogen receptor (Homo sapiens) (P03372 whole entry, looked up): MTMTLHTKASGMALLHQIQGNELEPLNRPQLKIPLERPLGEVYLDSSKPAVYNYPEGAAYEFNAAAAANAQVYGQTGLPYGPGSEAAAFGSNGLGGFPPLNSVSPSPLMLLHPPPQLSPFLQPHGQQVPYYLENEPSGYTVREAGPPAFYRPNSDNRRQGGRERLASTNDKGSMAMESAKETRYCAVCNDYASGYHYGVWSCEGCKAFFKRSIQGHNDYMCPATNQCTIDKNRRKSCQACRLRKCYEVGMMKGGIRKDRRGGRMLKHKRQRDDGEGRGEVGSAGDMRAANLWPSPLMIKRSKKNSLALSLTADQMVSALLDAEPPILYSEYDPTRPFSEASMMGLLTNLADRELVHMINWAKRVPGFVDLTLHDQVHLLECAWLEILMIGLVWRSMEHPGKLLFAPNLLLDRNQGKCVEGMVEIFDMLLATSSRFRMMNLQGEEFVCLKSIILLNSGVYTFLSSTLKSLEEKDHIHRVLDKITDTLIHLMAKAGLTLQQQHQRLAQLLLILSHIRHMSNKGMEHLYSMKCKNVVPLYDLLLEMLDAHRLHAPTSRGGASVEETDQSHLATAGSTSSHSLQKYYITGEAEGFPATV
Chain of Aryl hydrocarbon receptor (Homo sapiens) (P35869 whole entry, looked up): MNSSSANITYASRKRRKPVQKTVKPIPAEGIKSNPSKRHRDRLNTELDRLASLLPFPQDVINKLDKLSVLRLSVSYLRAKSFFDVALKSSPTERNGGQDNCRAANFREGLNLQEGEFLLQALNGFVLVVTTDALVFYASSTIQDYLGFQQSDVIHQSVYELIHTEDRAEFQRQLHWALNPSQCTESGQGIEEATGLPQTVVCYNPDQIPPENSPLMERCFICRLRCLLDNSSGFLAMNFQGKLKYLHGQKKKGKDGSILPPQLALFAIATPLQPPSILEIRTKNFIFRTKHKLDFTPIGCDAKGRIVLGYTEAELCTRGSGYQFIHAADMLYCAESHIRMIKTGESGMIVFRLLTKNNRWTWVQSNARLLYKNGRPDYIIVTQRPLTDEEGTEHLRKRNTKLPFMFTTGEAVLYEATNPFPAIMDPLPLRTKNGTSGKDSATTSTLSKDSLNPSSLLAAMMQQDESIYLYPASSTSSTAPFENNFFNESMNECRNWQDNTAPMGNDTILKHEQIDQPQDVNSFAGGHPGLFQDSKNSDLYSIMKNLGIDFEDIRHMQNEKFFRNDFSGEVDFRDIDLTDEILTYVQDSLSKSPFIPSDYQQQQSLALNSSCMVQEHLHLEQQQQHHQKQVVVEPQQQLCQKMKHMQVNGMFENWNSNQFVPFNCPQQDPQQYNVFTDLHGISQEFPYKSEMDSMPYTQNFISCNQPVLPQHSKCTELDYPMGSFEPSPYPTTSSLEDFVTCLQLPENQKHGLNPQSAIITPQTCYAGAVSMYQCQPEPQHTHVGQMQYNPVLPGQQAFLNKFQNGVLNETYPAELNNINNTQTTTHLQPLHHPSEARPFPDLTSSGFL
Chain of Aromatase (Homo sapiens) (P11511 whole entry, looked up): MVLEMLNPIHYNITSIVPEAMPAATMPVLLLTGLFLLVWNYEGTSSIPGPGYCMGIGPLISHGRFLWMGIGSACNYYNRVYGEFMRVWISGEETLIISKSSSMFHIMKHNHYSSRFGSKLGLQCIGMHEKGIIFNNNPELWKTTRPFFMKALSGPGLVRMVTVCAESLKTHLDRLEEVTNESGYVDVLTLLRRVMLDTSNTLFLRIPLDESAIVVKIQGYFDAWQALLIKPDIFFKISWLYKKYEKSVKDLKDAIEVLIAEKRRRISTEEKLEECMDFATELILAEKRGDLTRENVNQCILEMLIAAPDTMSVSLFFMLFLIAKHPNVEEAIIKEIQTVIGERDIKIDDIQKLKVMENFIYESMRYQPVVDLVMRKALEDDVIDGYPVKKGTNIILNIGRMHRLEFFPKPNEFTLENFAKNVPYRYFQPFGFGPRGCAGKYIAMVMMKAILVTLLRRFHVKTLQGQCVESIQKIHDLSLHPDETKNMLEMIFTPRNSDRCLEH

As for `C=Cc1ccc(C(C)(C)C)cc1`, the Potency result in assay [1], in assay [2], in assay [5], in assay [6], in assay [7] and in assay [8] was “inactive” each time. Moreover, the Potency entry in assay [9], in [11] and in [13] was “inactive” in each case. The outcome (in assay [3]; in assay [4]; with Aromatase (Homo sapiens); in assay [10]; in [12]; in assay [14]) was inactive.

As to `CC(=O)CCC1=C(C)CCCC1(C)C`, the Potency result in assay [1], in assay [2], in assay [15], in assay [5], in assay [6] and in [7] was “inactive” throughout. Further, the Potency entry in assay [8], in assay [9] and in assay [11] was “inactive” each time. Further, the call (in assay [3]; in assay [4]; with Aromatase (Homo sapiens); in [16]; in [10]; in [12]) was inactive.

Take `NC(=O)[C@@H]1CSSCCC(=O)N[C@@H](CCCCN=C(N)N)C(=O)NCC(=O)N[C@@H](CC(=O)O)C(=O)N[C@@H](Cc2c[nH]c3ccccc23)C(=O)N2CCC[C@H]2C(=O)N1` ([Mpa][hArg]GDWPC-NH2; disulfide 1-7): the Potency entry in [1], in [2], in assay [5], in assay [6], in assay [7] and in assay [8] was “inactive” each time. In addition, the Potency entry in assay [9], in assay [11] and in assay [13] was “inactive” in each case. In addition, the compound was classed as inactive (in assay [3]; in [17]; in assay [4]; in assay [18]; in the assay with Aromatase (Homo sapiens); in assay [16]). The call in assay [10], in [12] and in [14] was inactive.

Take `C=CCSSCCC`: the Potency entry in assay [1], in [2], in [19], in assay [15], in assay [5] and in [6] was “inactive” throughout. Also, the Potency entry in assay [8], in assay [9], in assay [11] and in [13] was “inactive” each time. Moreover, the call (in assay [3]; in assay [4]; with Aromatase (Homo sapiens); in assay [10]; in assay [12]; in assay [14]) was inactive.

For `CCCCCCCCCCCCCBr`, the Potency result in assay [1], in assay [2], in assay [5], in assay [6], in [7] and in assay [8] was “inactive” each time. Further, the Potency entry in [9], in assay [11] and in assay [13] was “inactive” in each case. The outcome (in assay [3]; in [4]; in the assay with Aromatase (Homo sapiens); in assay [10]; in assay [12]; in [14]) was inactive.

On to `CN1C[C@@H]2C[C@H]1CN2c1cc2c(cc1F)c(=O)c(C(=O)O)cn2C1CC1`, for which the Potency entry in [1], in assay [2], in [19], in assay [15], in [5] and in [6] was “inactive” throughout. Further, the Potency result in [7], in assay [8], in assay [9], in assay [11] and in assay [13] was “inactive” in each case. Besides, the result (in [3]; in [4]; in assay [18]; with Aromatase (Homo sapiens); in assay [16]; in [10]) was inactive. Besides, the compound was called inactive in assay [12].

As for `CC(=O)c1cc(C)oc1C`, the Potency entry in assay [1], in assay [2], in [5], in assay [6], in assay [7] and in assay [8] was “inactive” throughout. In addition, the Potency entry in [9], in [11] and in [13] was “inactive” in each case. Besides, the result (in [3]; in assay [4]; in the assay with Aromatase (Homo sapiens); in [10]; in assay [12]; in assay [14]) was inactive.

On to `c1ccc(-c2nn[nH]n2)cc1`, for which the Potency result in [1], in [2], in assay [19], in [15], in assay [5] and in assay [6] was “inactive” throughout. Besides, the Potency entry in [7], in assay [8], in [9], in assay [11] and in assay [13] was “inactive” in each case. In addition, the call (in assay [3]; in assay [4]; in [18]; with Aromatase (Homo sapiens); in assay [16]; in [10]) was inactive. Also, the compound was called inactive in assay [12] and in [14].

With `CC(=O)C1C(=O)C=C(C)OC1=O` (centres undefined), the Potency entry in assay [1], in [2], in assay [19], in assay [15], in assay [5] and in [6] was “inactive” throughout. The Potency entry in assay [8], in [9] and in [13] was “inactive” in each case. The call (in [3]; in [17]; in assay [18]; with Aromatase (Homo sapiens); in [10]; in assay [12]) was inactive. Besides, in assay [14], the compound was called inactive.

As to `CC1(C)CC(OC(=O)CCCCCCCCC(=O)OC2CC(C)(C)NC(C)(C)C2)CC(C)(C)N1`, the values for the Potency in assay [1] and in assay [2] were 2.96 µM (active) and 5.91 µM (active), respectively. Moreover, the outcome (in assay [3]; in assay [17]; in [18]; with Aromatase (Homo sapiens); in [16]; in assay [10]) was inactive. Moreover, the compound was called inactive in [12] and in assay [14]. Also, the Potency result in [19], in [15], in [5], in [6], in assay [7] and in assay [8] was “inactive” in each case. The Potency result in assay [9] and in [13] was “inactive” throughout.

On to `O/N=C/C=N/O`, for which the Potency result in assay [1], in assay [2], in assay [5], in [6], in assay [7] and in [8] was “inactive” throughout. The Potency result in assay [9], in assay [11] and in assay [13] was “inactive” each time. In addition, the call (in assay [3]; in [4]; with Aromatase (Homo sapiens); in [16]; in [10]; in assay [12]) was inactive. Besides, the call in assay [14] was inactive.

As for `CCc1occc(=O)c1O`, the Potency entry in [1], in [2], in assay [19], in [15], in assay [5] and in assay [6] was “inactive” throughout. The Potency result in [7], in [8], in assay [9] and in assay [13] was “inactive” each time. The compound was classed as inactive (in [3]; in assay [4]; in assay [18]; with Aromatase (Homo sapiens); in assay [10]; in assay [12]). Moreover, the compound was classed as inactive in [14].

For the compound `NCc1ccc(S(N)(=O)=O)cc1`, the Potency entry in assay [1], in assay [2], in assay [5], in assay [6], in [7] and in assay [8] was “inactive” in each case. Besides, the Potency entry in assay [9], in assay [11] and in assay [13] was “inactive” throughout. Moreover, the outcome (in assay [3]; in assay [4]; with Aromatase (Homo sapiens); in assay [16]; in assay [10]; in assay [12]) was inactive. In assay [14], the compound was classed as inactive.

Consider `Cc1c(N)cccc1Cl`, for which the Potency result in assay [1], in assay [2], in assay [19], in [5], in assay [6] and in [8] was “inactive” each time. The Potency result in assay [9] and in assay [13] was “inactive” throughout. The compound was classed as inactive (in [3]; in assay [17]; in assay [18]; with Aromatase (Homo sapiens); in assay [10]; in assay [12]). Besides, the compound was called inactive in assay [14].

Values taken from PubChem BioAssay (Tox21).
